Bioassay records deposited in PubChem by National Center for Advancing Translational Sciences (NCATS).
An excerpt weighted towards active compounds, which were near 3.5% of everything screened.
NS1 function inh: qHTS Assay for Inhibitors of Influenza NS1 Protein Function; Potency, µM (series often up to 46.1 µM), inactives show top-dose activity, positive = more growth; actives 0.4% (n = 270,000); AID 2326, 2010; calls by dose curve; note: actives are rising curves; nearly all actives have a fitted effect of over 50% in size
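Growth recovery, yeast-based: influenza A NS1 expressed in S. cerevisiae causes slow growth, and suppressors are detected by OD600. The parent strain without NS1 is used as positive control.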
Sm TGR block: qHTS Assay for the Inhibitors of Schistosoma Mansoni Peroxiredoxins. Schistosoma mansoni thioredoxin glutathione reductase (TGR), Q962Y6. purified TGR, DTNB reduction, TNB absorbance 405 nm. Potency, µM (doses to about 114 µM), for the others: top-dose activity change, negative = inhibition, actives largely listed as inhibitors. actives 3% (n = 360,000); note: % is set by controls: 0 for no effect and ±100 for the full control effect; nearly all actives have a fitted effect of over 60% in size
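Kinetic colorimetric format: TGR-catalysed, NADPH-driven DTNB reduction monitored via TNB absorbance. Enzyme dispensed at 20 nM; compound exposure 15 min at room temperature before reaction start.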
RE007 growth inh: qHTS Assay for Inhibitors of the HIV-1 protein Vpr; AID 651644, 2012; S. pombe RE007 Vpr strain, BacTiter-Glo ATP luminescence, 24 h; actives 0.21% (n = 360,000); Potency, µM (top dose mostly 92.2 µM), without a hit: at the top dose activity change, negative = less growth, usual class: inhibitors; active = well fitted falling curve with a large enough effect; inconclusive = small, poorly fitted or top-dose-only effect; inactive = no such curve, though single readings can be large or run the other way; note: % is set by controls: 0 for no effect and ±100 for the full control effect; nearly all actives have a fitted effect of over 50% in size
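Fission yeast strain RE007, carrying one chromosomally integrated HIV-1 vpr copy, was seeded at OD 0.01 in PMG+AL medium with 23 nL pinned compound. After 24 h at 30 °C and 99% humidity, viability was read by BacTiter-Glo luminescence.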
LmPK inh: qHTS Assay for Inhibitors of Leishmania Mexicana Pyruvate Kinase (LmPK). Q27686. purified LmPK, Kinase-Glo ATP luminescence, 1 h. Potency, µM (highest dose often 57.5 µM), for inactives: at the top dose activity change, negative = inhibition, most hits filed as inhibitors. actives 0.37% (n = 290,000). AID 1721, 2009; note: % is set by controls: 0 for no effect and ±100 for the full control effect
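Pyruvate kinase activity monitored as ATP production (luciferase luminescence). Conditions: 0.1 nM enzyme, 0.5 mM PEP, 0.1 mM ADP, 1 h, RT; normalized against uninhibited and no-enzyme wells.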
Giardia FBPA inh: qHTS Assay for Inhibitors of Fructose-1,6-bisphosphate Aldolase from Giardia Lamblia; AID 2451, 2010; purified Giardia FBPA; actives 0.71% (n = 290,000); Potency, µM (highest dose often 59.6 µM), inactives show top-dose activity, negative = inhibition, most hits filed as inhibitors; note: % is set by controls: 0 for no effect and ±100 for the full control effect; nearly all actives have a fitted effect of over 55% in size
Target sequence (A8B2U2 whole entry, looked up): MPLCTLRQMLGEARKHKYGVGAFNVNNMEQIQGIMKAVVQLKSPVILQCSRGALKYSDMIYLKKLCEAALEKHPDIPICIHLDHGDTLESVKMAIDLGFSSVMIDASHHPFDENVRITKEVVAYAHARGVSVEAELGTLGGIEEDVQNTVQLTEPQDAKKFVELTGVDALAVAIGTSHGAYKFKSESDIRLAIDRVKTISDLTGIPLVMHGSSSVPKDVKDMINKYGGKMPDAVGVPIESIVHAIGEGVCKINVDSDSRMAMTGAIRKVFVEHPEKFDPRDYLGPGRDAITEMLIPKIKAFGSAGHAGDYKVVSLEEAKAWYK
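Giardia FBPA (40 nM reagent) was preincubated 10 min at RT with compound (up to 57.5 uM final), then substrate plus GAPDH/TPI/NAD/arsenate coupling system with diaphorase/resazurin was added; resorufin fluorescence (525/598 nm) was read after 20 min.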
TbPYK inhibitor: qHTS of Trypanosoma Brucei Inhibitors; actives 0.12% (n = 410,000); Potency, µM (highest dose often 76.8 µM), for the others: at the highest dose activity, negative = inhibition, usual class: inhibitors; TbPYK enzyme, Kinase-Glo Plus ATP luminescence, 45 min; AID 624173, 2012; pyruvate kinase (Trypanosoma brucei), Q57TT1; note: % is set by controls: 0 for no effect and ±100 for the full control effect; nearly all actives have a fitted effect of over 50% in size
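TbPYK + substrate in 50 mM TEA pH 7.2, 100 mM KCl, 10 mM MgCl2, 0.05% BSA, 0.01% Tween-20; cpd pinned; ADP 130 uM final; 45 min RT; Kinase-Glo Plus 10 min; luminescence endpoint.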
* = called active by the depositor; [ ] = dose if it differs, or a comment. Unless noted, calls come from the whole dose curve; as a rule, active = well fitted curve in the direction sought with a large enough effect; inconclusive = small, poorly fitted or top-dose-only effect, or another doubt; inactive = no such curve, though single readings can be large; an effect the other way counts as inactive or inconclusive. Potency is the fitted concentration of half-maximal effect.

`CC(C)(C)NC(=O)c1nn2c(C(F)(F)F)cc(-c3ccccc3)nc2c1Br` gave NS1 function inh 12%, Sm TGR block -4%, RE007 growth inh 1%, LmPK inh -1%, Giardia FBPA inh 11% and TbPYK inhibitor 0%.
O=C1/C(=C/c2cccnc2)Sc2ccccc21 was read as NS1 function inh -12%, Sm TGR block 6%, RE007 growth inh 28µM*, LmPK inh inconclusive, Giardia FBPA inh -3% and TbPYK inhibitor 6%.
Screening CCCn1c(C)cc(/C=C(\C#N)C(=O)OCC(=O)Nc2ccc(OC)c(Cl)c2)c1C returned NS1 function inh 1%, Sm TGR block 3%, LmPK inh 0%, Giardia FBPA inh -1% and TbPYK inhibitor 5%.
`CCOCCCNC(=O)c1cc2c(=O)n(C)c3ccccc3c2n1C` gave Sm TGR block -2% and TbPYK inhibitor 3%.
Screening COc1ccc(S(=O)(=O)NCC(c2ccco2)S(=O)(=O)c2ccc(C)cc2)cc1C (stereo not given) returned Sm TGR block 0.79µM* and TbPYK inhibitor 2%.
`C#Cc1ccc([C@@H]2C=C(C(=O)NCc3ccccc3)O[C@H](OCc3ccc(CO)cc3)C2)cc1` gave NS1 function inh 3%, Sm TGR block inconclusive, RE007 growth inh 4%, LmPK inh 4%, Giardia FBPA inh -19% and TbPYK inhibitor 4%.
COC(=O)NC(c1cccc(C)c1)[C@]1(C(C)=O)CCCC1=O (stereo not given in full) was read as Giardia FBPA inh 1%[12.9 µM].
For COc1ccc(N2CCN(S(=O)(=O)c3ccc(C4CCCCC4)cc3)CC2)cc1 the results were Sm TGR block -9% and TbPYK inhibitor -1%.
`CC(C)Cc1nc2sc3c(SCC(N)=O)ncnc3c2c2c1CCC2` gave NS1 function inh -3%, Sm TGR block -1%, RE007 growth inh 25%, LmPK inh -1%, Giardia FBPA inh 1% and TbPYK inhibitor -2%.
Screening O=C(c1ccccc1)C1CC1c1ccccc1 (stereo not given) returned RE007 growth inh 18µM* and TbPYK inhibitor 3%.
For COCCn1c(C)cc(O)c(C(c2ccccc2)N2CCCCC2)c1=O (stereo not given) the results were Sm TGR block -3% and TbPYK inhibitor 1%.
For CCOC(=O)Cn1c(=O)oc2cc(S(=O)(=O)N3CCC(C(=O)OCC)CC3)ccc21 the results were Sm TGR block -1% and TbPYK inhibitor -1%.
For CCOC(=O)Cc1csc(NC(=O)CCS(=O)(=O)Cc2ccccc2)n1 the results were NS1 function inh 13%, Sm TGR block 20µM*, RE007 growth inh -7%, LmPK inh -1%, Giardia FBPA inh 6% and TbPYK inhibitor 1%.
COCCn1c(C)cc(O)c(C(c2ccc(Cl)cc2)N2CCN(c3ccccc3)CC2)c1=O (stereo not given) was read as Sm TGR block 2.8µM* and TbPYK inhibitor -11%.
For COc1ccccc1NC(=O)CSc1nc(-c2cccc(Cl)c2)nc2c1Cc1c(CO)cnc(C)c1O2 the results were Sm TGR block 20µM* and TbPYK inhibitor 1%.
Cn1ccnc1C(O)c1cc(C(C)(C)C)c(O)c(C(C)(C)C)c1 (stereo not given) was read as NS1 function inh -39%, Sm TGR block 18µM*, RE007 growth inh -15%, LmPK inh 0%, Giardia FBPA inh -14% and TbPYK inhibitor inconclusive.
For CCc1ccccc1NC(=O)CCn1cccn1 the results were Sm TGR block 9% and TbPYK inhibitor 8%.
For Cc1c(-c2nsc(NC(=O)c3cccs3)n2)nnn1-c1ccc(Br)cc1 the results were Sm TGR block 4% and TbPYK inhibitor -8%.
Screening COc1ccc(NC(=O)c2ccccc2NC(=O)C2CCCCC2C(=O)O)cc1 (stereo not given) returned RE007 growth inh 10% and TbPYK inhibitor 2%.
